Test results published in PubChem BioAssay (EPA / NIEHS).
Calls of active or inactive are those of the source. Rule for the calls: active = hit-call score of the fitted dose curve at least 0.9, where 1 is the maximum; inactive = score below 0.9.

What follows are molecules tested on MicroRNA 122 (MIR122), gene 406906 (assay: LTEA_HepaRG_MIR122: Life Technologies and Expression Analysis (LTEA) Assay for MicroRNA 122 (MIR122) using HepaRG (AID 2283516; note: the transcript read is the microRNA miR-122)). Details: mRNA level, 48 h; actives raise or lower the signal.
Description: LTEA_HepaRG is a cell based, multiplexed-readout assay that uses HepaRG, a human liver cell line, with measurements taken at 48 hours after chemical dosing on a 96-well plate.LTEA_HepaRG_MIR122 is one of 102 assay component(s) measured in the LTEA HepaRG cell culture assay. It is a marker of MicroRNA.Data from the assay component LTEA_HepaRG_MIR122 was analyzed into 1 endpoint. This assay endpoint, LTEA_HepaRG_MIR122, was analyzed with bidirectional fitting relative to DMSO as the negative control and baseline of activity. Using a type of inducible reporter, measures of mRNA induction for gain or loss-of-signal activity can be used to understand regulation of transcription factor activity. To generalize the intended target to other relatable targets, this assay endpoint is annotated to the microrna intended target family, where the subfamily is post-transcriptional regulation.
A total of 1060 chemcials from the ToxCast library were tested in eight-point concentration-response experiments. Cell culture and cytotoxicity assays were conducted at Thermo Fisher Scientific's Custom Services facility (Madison, WI). A single lot of human HepaRG cells (Thermo Fisher Scientific, Frederick, MD) was used for the cell culture experiments. 96-well format collagen type I coated plates of human HepaRG cells were prepared using established methods. Briefly, cryopreserved HepaRG cells were thawed, plated at a density of approximately 100,000 cells/well in HepaRG Thaw, Plate, and General Purpose media (HPRG770, Thermo Fisher Scientific), and incubated for 48 hours. 0.5% DMSO was selected as vehicle control to balance the requisite need of DMSO in HepaRG cultures to maintain differentiation (for example, baseline metabolism, proportions of hepatocytes vs. cholangiocytes), while enabling further hepatic receptor pathway activation (for example, PXR and CAR) in response to chemical exposure. 48 hours after plating, the culture medium was replaced with HepaRG Serum-Free Incudtion Media. Cells were exposed to each test chemical in duplicate and maintained in CO2 incubators for another 48 hours. Chemical plates were thawed to room temperature and 200x concentrations of treatment groups were prepared. 8-point conentration-reponse curves were made with the highest exposure at 100 uM, followed by half-log dilutions, all in 0.5% DMSO. Each test plate contained variouse controls, induction positive controls (1mM phenobarbital), cytotoxicity positive controls ([…] aflatoxin B1), vehicle controls (0.5% DMSO), and total lysis controls (0.5% DMSO). Cell morphology images were taken using an Essen IncuCyte FLR automated microscope, with six 96-well plates imaged in about 24 minutes. Images were captured and exported and JPEG files. Spent culture media was transfered to black-well plates for the LDH assay, and remaining media was sorted at -80 C for later use. Cells were treated with RLT buffer and frozen until shipped for gene expression analysis. Total RNA was isolated from the cell suspension in 75 uL of Buffer RLT (Qiagen, Germantown, MD 20874) by Quintiles/Expression Analysis (Durham, NC) using a custom isolation procedure. Total RNA from each plate well was transferred to a preamplification plate. Fluidigm's 96.96 Dynamic ArrayTM (Fluidigm, Amsterdam, the Netherlands) technology was used for gene expression analyses by quantitative reverse transcription polymerase chain reaction (qRT-PCR, performed by Quintiles/Expression Analysis, Durham, NC)89. Standard TaqManTM Assays (Applied Biosystems/ThermoFisher Scientific, Foster City, CA) were used to assess the expression of 93 genes selected based on their selectivity and sensitivity to important hepatic receptors known to be modulated by environmental chemicals; importance in human hepatocyte functionality; and hepatotoxicity. […]
`C=CCOC(=O)C(C)(C)OC(=O)c1cc(-n2c(=O)cc(C(F)(F)F)n(C)c2=O)ccc1Cl` was tested, and the outcome was “inactive”.
For `CCCC(=NOCC)C1=C(O)CC(CC(C)SCC)CC1=O` (stereo not given), the outcome was “inactive”.
`CCOP(=O)(OCC)Oc1nc(Cl)c(Cl)cc1Cl` was tested, and the AC50 was 87.7 µM (active).
For `CC(C)NC(=O)N1CC(=O)N(c2cc(Cl)cc(Cl)c2)C1=O`, the outcome was “inactive”.
With `OC(c1ccc(Cl)cc1)(c1ccc(Cl)cc1)C(Cl)(Cl)Cl` the AC50 was 64.9 µM (active).
`Cc1nc(N(C)C)nc(OC(=O)N(C)C)c1C` was tested, and the outcome was “inactive”.
With `CCNP(=S)(OC)O/C(C)=C/C(=O)OC(C)C` (stereo not given) the outcome was “inactive”.
For `CC1(C)CON(Cc2ccccc2Cl)C1=O`, the outcome was “inactive”.
In the case of `COCC(C)N(C(=O)CCl)c1c(C)csc1C` (stereo not given), the outcome is reported as “inactive”.
In the case of `CCCCC(C#N)(Cn1cncn1)c1ccc(Cl)cc1` (stereo not given), the outcome is reported as “inactive”.
With `CCN(CC)C(=O)C(C)Oc1cccc2ccccc12` (stereo not given) the AC50 was 81.1 µM (active).
In the case of `COCc1cnc(C2=NC(C)(C(C)C)C(=O)N2)c(C(=O)O)c1` (stereo not given), the outcome is reported as “inactive”.
For `COc1cc(Cl)c(OC)cc1Cl`, the outcome was “inactive”.
`COP(=S)(OC)SCn1nnc2ccccc2c1=O` was tested, and the outcome was “inactive”.
With `Nc1c(Cl)c(Cl)nc(C(=O)O)c1Cl` the outcome was “inactive”.
`COC(=O)NC(=S)Nc1ccccc1NC(=S)NC(=O)OC` was tested, and the outcome was “inactive”.
In the case of `COC(=O)NS(=O)(=O)c1ccc(N)cc1`, the outcome is reported as “inactive”.
`CCCN(CC)CC1COC2(CCC(C(C)(C)C)CC2)O1` (stereo not given) was tested, and the outcome was “inactive”.
In the case of `CCC(C)n1c(=O)[nH]c(C)c(Br)c1=O` (stereo not given), the AC50 is reported as 10.4 µM (active).
For `O=P(O)(O)CCCl`, the outcome was “inactive”.
`Nc1c(Cl)c(F)nc(OCC(=O)O)c1Cl` was tested, and the outcome was “inactive”.
`CN/C(=N\[N+](=O)[O-])NCc1cnc(Cl)s1` was tested, and the outcome was “inactive”.
For `O=C(O)c1c(Cl)ccc2cc(Cl)cnc12`, the outcome was “inactive”.
With `C=C(C)CN(CC)c1c([N+](=O)[O-])cc(C(F)(F)F)cc1[N+](=O)[O-]` the outcome was “inactive”.
For `CC1(C)C(C(=O)OC(C#N)c2cccc(Oc3ccccc3)c2)C1(C)C` (stereo not given), the outcome was “inactive”.
In the case of `CC1(C)CCC(=Cc2ccc(Cl)cc2)C1(O)Cn1cncn1` (stereo not given), the outcome is reported as “inactive”.
With `CNC(=O)N(C)c1nnc(C(C)(C)C)s1` the outcome was “inactive”.
With `CCOC(=O)C(C)OC(=O)c1cc(Oc2ccc(C(F)(F)F)cc2Cl)ccc1[N+](=O)[O-]` (stereo not given) the outcome was “inactive”.
In the case of `CC(C)C1(C)N=C(c2ncccc2C(=O)O)NC1=O` (stereo not given), the outcome is reported as “inactive”.
In the case of `Clc1cccc(C(Cl)(Cl)Cl)n1`, the outcome is reported as “inactive”.
In the case of `CSC(=O)c1c(C(F)F)nc(C(F)(F)F)c(C(=O)SC)c1CC(C)C`, the AC50 is reported as 49.8 µM (active).
With `Clc1nc(Cl)nc(Nc2ccccc2Cl)n1` the outcome was “inactive”.
`Cc1cc(C)nc(Nc2ccccc2)n1` was tested, and the outcome was “inactive”.
With `COP(=O)(OC)O/C(C)=C/C(=O)N(C)C` the outcome was “inactive”.
For `CCCCC(O)(Cn1cncn1)c1ccc(Cl)cc1Cl` (stereo not given), the AC50 was 77 µM (active).
`Nc1cnn(-c2ccccc2)c(=O)c1Cl` was tested, and the outcome was “inactive”.
In the case of `CNC(=O)Oc1cccc2ccccc12`, the outcome is reported as “inactive”.
For `CCSC(=O)N1CCCCCC1`, the outcome was “inactive”.
With `CC1(C)C(C=C(Cl)Cl)C1C(=O)OC(C#N)c1cccc(Oc2ccccc2)c1` (stereo not given) the outcome was “inactive”.
`COC(=O)N(C(=O)N1CO[C@@]2(C(=O)OC)Cc3cc(Cl)ccc3C2=N1)c1ccc(OC(F)(F)F)cc1` was tested, and the AC50 was 40 µM (active).
